Assay results as given in PubChem BioAssay (NCATS).
Inconclusive results are not listed. Values without a mark were called inactive. Calls of active or inactive are those of the source. Calls come from the whole dose curve; as a rule, active = well fitted inhibition curve with a large enough effect; inconclusive = small, poorly fitted or top-dose-only effect; inactive = no such curve, though single readings can be large or run the other way.

Test: qHTS Screen of the MIPE 4.0 Collection Against Ewings Sarcoma (TC71) (AID 1259253); note: nearly all actives have a fitted effect of over 40% in size;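 for viability (% of DMSO): 100% = DMSO-treated cells and 0% = medium-only wells without cells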
Conditions: TC71 Ewing sarcoma viability, CellTiter-Glo, 48 h; series mostly up to 45.8 µM; viability (% of DMSO): at the top concentration
From the text: There is a large unmet medical need for treatments for Ewing sarcoma, a pediatric sarcoma. We sought to identify compounds that inhibited Ewing sarcoma cells in vitro with the goal to then test promising drugs in two drug combinations in vitro to look for synergistic drug combinations. Promising combinations would then proceed to additional validation, including in vivo testing.
Using the NCATS developed oncology compound library called the Mechanism of Interrogation Plate (MIPE), four Ewing sarcoma cell lines were evaluated (TC32, TC71, RDES, EW8). Compounds, in a 12-point titration series, were incubated with cells for 48 hours and the read out was cell viability (CellTiter-Glo from Promega). These initial experiments were used to select appropriate concentrations of each single agent for subsequent two-drug matrix combinations such that the concentrations in the matrices would span both activity and non-activity.
Cells, in the log phase of growth, were seeded in 5 uL of RPMI plus 5% FBS, […] L-glutamine, 100 U/ml penicillin and 100 ug/ml streptomycin into 1536-well solid-bottom white tissue culture treated Greiner Bio One Plates (789173-F) using a MultiDrop Combi (Thermofisher Scientific) dispenser and a small sterile cassette. One column was media alone to be used as a :"no cells" control. The plates were then covered with sterilized stainless steel gasketed lids from Kalypsys. After allowing cells to attach for 4 hours, 23 nL of test compound or control (negative control DMSO and positive control 9.2 uM Bortezomib-final) were added from a 1536-well polypropylene compound source plate to each well using a 1536 head pin tool from Kalypsys. Cells were then incubated for 48 hours at 37C, 95% relative humidity and 5% CO2. After 48 hours, plates were removed from the incubator and 3 uL of CellTiter-Glo (Promega) was added using an Aurora Flying Reagent Dispenser Bioraptor. Plates were incubated at room temperature for 10 minutes prior to reading the luminescence on the Viewlux (PerkinElmer). The relative luciferase units are used to calculate the percent activity using the activity of DMSO in the cells and no cells columns for normalization of no inhibition and full inhibition respectively.
Potency is the fitted concentration of half-maximal effect.

SMILES | Potency | viability (% of DMSO)
Fc1ccc([C@@H]2CCNC[C@H]2COc2ccc3c(c2)OCO3)cc1 | 18.7 µM (active) | –
Clc1ccc2c(c1)C(N1CCNCC1)=Nc1ccccc1O2 | 16.6 µM (active) | –
Cc1cc(C(C)(C)C)cc(C)c1CC1=NCCN1 | – | 98.8%
Cn1ccc2cc3c(cc21)CCN3C(=O)Nc1cccnc1 | 23.5 µM (active) | –
CC#C[C@]1(O)CC[C@H]2[C@@H]3CCC4=CC(=O)CCC4=C3[C@@H](c3ccc(N(C)C)cc3)C[C@@]21C | 0.264 µM (active) | –
CCCCc1oc2ccccc2c1C(=O)c1cc(I)c(OCCN(CC)CC)c(I)c1 | 8.33 µM (active) | –
CC[N+](CC)(CC)CCOc1cccc(OCC[N+](CC)(CC)CC)c1OCC[N+](CC)(CC)CC | – | 122%
Cc1cn([C@H]2C=C[C@@H](CO)O2)c(=O)[nH]c1=O | – | 108% [at 92.2 µM]
NC(=O)NO | 5.9 µM (active) | –
Cc1cn([C@H]2C[C@H](N=[N+]=[N-])[C@@H](CO)O2)c(=O)[nH]c1=O | – | 123%
O=C(c1ccc(OCCN2CCCCC2)cc1)c1c(-c2ccc(O)cc2)sc2cc(O)ccc12 | 7.43 µM (active) | –
CC(C)(C)C(=O)Oc1ccc(S(=O)(=O)Nc2ccccc2C(=O)NCC(=O)O)cc1 | – | 132%
CC1(C)O[C@H]2CC(=O)OC[C@]23[C@H]2CC[C@@]4(C)[C@H](c5ccoc5)OC(=O)[C@H]5O[C@]54[C@]2(C)C(=O)C[C@@H]13 | – | 118%
CC(C)NCC(O)COc1ccc(CCOCC2CC2)cc1 (stereo not given) | – | 124%
CCOC(=O)c1ncn2c1CN(C)C(=O)c1cc(F)ccc1-2 | – | 124%
O=C1Cc2cc(CCN3CCN(c4nsc5ccccc45)CC3)c(Cl)cc2N1 | 23.5 µM (active) | –
CN(C)C(=N)N=C(N)N | – | 124%
CC(COc1ccccc1)N(CCCl)Cc1ccccc1 (stereo not given) | – | 81.2%
CN(C)CCCN1c2ccccc2CCc2ccc(Cl)cc21 | 0.743 µM (active) | –
C[C@@H]1CC(=O)NN=C1c1ccc(NN=C(C#N)C#N)cc1 | 29.6 µM (active) | –

SMILES | Potency | viability (% of DMSO)
Cn1cnc2c1c(=O)[nH]c(=O)n2C | 23.5 µM (active) | –
Nc1nc2c(ncn2COC(CO)CO)c(=O)[nH]1 | 23.5 µM (active) | –
O=C(CCCN1CCC(O)(c2ccc(Cl)cc2)CC1)c1ccc(F)cc1 | 18.7 µM (active) | –
CN1CCN2c3ccccc3Cc3ccccc3C2C1 (stereo not given) | 16.6 µM (active) | –
OCCN(CCO)c1nc(N2CCCCC2)c2nc(N(CCO)CCO)nc(N3CCCCC3)c2n1 | 20.9 µM (active) | –
Clc1ccccc1C(c1ccccc1)(c1ccccc1)n1ccnc1 | 20.9 µM (active) | –
COc1cc2c(c(OC)c1OC)-c1ccc(OC)c(=O)cc1[C@@H](NC(C)=O)CC2 | – | 25.6%
NC12CC3CC(CC(C3)C1)C2 | 26.4 µM (active) | –
CC(C)NCC(O)c1ccc(O)c(O)c1 (stereo not given) | 5.9 µM (active) | –
COc1ccccc1N1CCN(CC(O)COc2cccc3ccccc23)CC1 (stereo not given) | 16.6 µM (active) | –
COc1nc(C)nc(Cl)c1NC1=NCCN1 | – | 124%
CC12CC3CC(C)(C1)CC(N)(C3)C2 | – | 131%
CC(C)Cc1ccc(C(C)C(=O)O)cc1 (stereo not given) | – | 129% [at 23.2 µM]
COc1ccccc1OCC(O)CN1CCN(CC(=O)Nc2c(C)cccc2C)CC1 (stereo not given) | – | 135%
NCCS(=O)(=O)O | – | 109%
Clc1ccc2nsnc2c1NC1=NCCN1 | – | 118%
CCOC(=O)C(C)(C)Oc1ccc(Cl)cc1 | – | 130%
CC(=O)OCC(CCn1cnc2cnc(N)nc21)COC(C)=O | – | 121%
Cc1ccc(-c2cc(C(F)(F)F)nn2-c2ccc(S(N)(=O)=O)cc2)cc1 | 13.2 µM (active) | –
CC(CCc1ccc(O)cc1)NCCc1ccc(O)c(O)c1 (stereo not given) | 23.5 µM (active) | –
